Screens deposited in PubChem BioAssay by several laboratories.
Platelet DG rel – platelet dense granule release activity; hit rate 0.22% among 300,000; AID 1663; inhibition, %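 (compounds screened at 7.5 µM in platelet-rich plasma)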; human platelet-rich plasma, SFLLRN dense granule ATP release, luminescence;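 active = mean replicate score, as percent of positive control, at or above 50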
NTR1 ag – NTR1 (human) agonism; hit rate 0.17% among 330,000; NTR1-U2OS beta-arrestin-GFP spot imaging, agonist mode; P30989; activation, % at 20 µM;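 active = activation at or above 40% of the spot to cytoplasm intensity ratio, with at least 20 cells analyzed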;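 also: 0% = DMSO without peptide and 100% = 100 nM NTR1 peptide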
Target sequence (P30989 whole entry, looked up): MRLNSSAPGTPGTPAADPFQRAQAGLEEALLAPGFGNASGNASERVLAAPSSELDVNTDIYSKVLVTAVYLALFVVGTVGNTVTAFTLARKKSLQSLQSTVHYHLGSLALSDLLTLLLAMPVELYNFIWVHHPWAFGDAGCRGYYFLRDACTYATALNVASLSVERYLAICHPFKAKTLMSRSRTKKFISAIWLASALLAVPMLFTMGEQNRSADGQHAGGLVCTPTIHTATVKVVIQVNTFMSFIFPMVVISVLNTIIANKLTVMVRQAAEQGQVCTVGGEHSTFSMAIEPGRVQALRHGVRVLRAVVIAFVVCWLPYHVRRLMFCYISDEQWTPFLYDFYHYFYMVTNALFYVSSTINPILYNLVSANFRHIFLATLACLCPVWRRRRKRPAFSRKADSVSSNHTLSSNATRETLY
HIF activator – HIF pathway transcriptional activation; activation, % at 7.5 µM (by protocol); hit rate 0.32% among 300,000; U2OS HRE-luciferase reporter, luminescence; normalized: DMSO 0%, desferrioxamine 100%;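 active = mean activation of at least 10% of the iron chelator positive control signal, with at least half of replicates also reaching 10%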
Starred values were filed as active, the others as inactive; · = no result shown. The list is not random: actives were taken first. Their share in the collection is about 0.63%.

SMILES	Platelet DG rel	NTR1 ag	HIF activator
Cc1cc(-c2ccc(N3CCOCC3)cc2)nc2ccccc12	6	2	3
O=C(N/N=C/c1ccc(Cl)cc1Cl)c1ccncc1	7	-1	-2
CCCN1C=CC(=C/C=C(\C#N)C(=O)OCC)C=C1	3	-2	2
Cc1nc2sccn2c(=O)c1S(=O)(=O)NCC(C)c1ccccc1 (stereo not given)	58*	-2	0
O=C(/C=C/c1ccc(Cl)cc1Cl)c1nc2ccccc2[nH]1	1	0	1
Cc1ccc2c(c1)NC(=O)c1cccnc1N2	14	0	2
O=C(N/N=C/c1cc(Br)cc(Br)c1O)c1ccncc1	-4	-1	13*
Cc1nnsc1NC(=O)OCC(C)C	5	0	0
COc1ccc(Br)cc1/C=N/NC(=O)c1cc(Br)ccc1O	-1	6	0
CC(C)(C)n1nc(-c2ccc(Cl)cc2)c2c(N)ncnc21	72*	3	0
Cc1nn(-c2ccccc2)c(Cl)c1/C=N/NC(=O)c1[nH]ncc1Br	60*	3	0
S=C(Nc1cccc2ccccc12)N1CCN(c2ncccn2)CC1	8	1	1
Cn1c(Cl)nc2ccccc21	1	3	0
CC(C)(C)NC(=O)CN(Cc1ccc2c(c1)OCO2)C(=O)CNS(=O)(=O)c1ccc(F)cc1	6	2	19*
Cc1ccc(NS(=O)(=O)c2c(C)nc3sccn3c2=O)cc1	17	4	1
CC(Sc1nnc(COc2ccc([N+](=O)[O-])cc2)n1-c1ccccc1)C(=O)O (stereo not given)	4	2	0
CCCc1cc(C(=O)N2CCCC(N3CCN(c4ccccc4C)CC3)C2)n(C)n1 (stereo not given)	-3	2	-1
CCCC(=O)NC(c1ccccc1)c1ccc2cccnc2c1O (stereo not given)	-2	4	51*
O=C(N/N=C/c1ccc(O)cc1O)c1ccncc1	3	1	0
CC(=O)c1ccc(C(=O)N2CCCC(Nc3ccc(C(C)C)cc3)C2)s1 (stereo not given)	-16	4	13*
Cc1cc(SCC(=O)N/N=C/c2ccc(O)cc2O)c(C)cc1Br	0	3	39*
C/C(=N/NC(=O)c1ccncc1)c1ccccc1	-8	-1	0
CCCCn1c(N)c(N(CC(C)C)C(=O)CN2C(=O)C3CCCCC3C2=O)c(=O)[nH]c1=O (stereo not given)	5	2	0
O=C1ON=C(c2ccccc2)/C1=C/c1ccc(O)c(O)c1	-2	28	-1
O=C(N/N=C/c1c(O)ccc2ccccc12)c1cccc(C(F)(F)F)c1	11	10	14*
SMILES	Platelet DG rel	NTR1 ag	HIF activator
Cc1ccc(NC(=O)CCC(=O)N/N=C/c2ccc(O)cc2O)cc1	1	0	135*
O=C(Nc1ccc(N2CCN(C(=O)c3ccccc3)CC2)c(Cl)c1)c1ccco1	4	2	0
COc1ccc2cc(C(=O)NCc3ccco3)c(=O)oc2c1	16	0	1
CCCc1sc(N/N=C/c2ccccn2)nc1-c1ccc(F)cc1	4	4	20*
COc1ccc2ccccc2c1/C=N/NC(=O)c1cccc(Br)c1	-7	15	-19
COc1ccc(S(=O)(=O)NCC(c2cccnc2)N2CCN(C)CC2)cc1C (stereo not given)	74*	-1	0
Cc1c(NC(=O)COc2ncnc3c(Cl)cc(Cl)cc23)c(=O)n(-c2ccccc2)n1C	1	2	0
Cc1sc2ncnc(Sc3nnnn3-c3ccc(Cl)cc3)c2c1C	3	6	17*
CN1CCN(Cc2c(O)ccc3c(-c4ccccc4)cc(=O)oc23)CC1	0	2	0
CCCCn1c(N)c(-c2nc3ccccc3s2)c2c([N+](=O)[O-])nn(CC)c(=O)c21	-8	19	1
CCOc1ccc(/C=N/NC(=O)c2[nH]ncc2Br)c(O)c1	84*	4	23*
O=C(Nc1cnn(C23CC4CC(CC(C4)C2)C3)c1)c1cc(-c2ccccc2)on1	5	5	0
Cc1cccn2c(=O)c3cc(C(=O)NC4CCCCC4C)n(C)c3nc12 (stereo not given)	-1	7	0
COc1ccc(-n2c(C)c(C(C)=O)c(C(C)=O)c2C)cc1OC	53*	0	0
CC(C)N1CC23C=CC(O2)C(C(=O)OCc2ccccc2)C3C1=O (stereo not given)	1	6	0
COc1ccccc1N(CC(=O)Nc1ccc2c(c1)OCO2)S(=O)(=O)c1ccccc1	-3	-2	0
Cn1c(SCC(=O)NNC(=O)c2ccccc2O)nnc1-c1ccccc1	11	1	0
Oc1c(CN2CCN(c3ccccc3)CC2)cc(Br)c2cccnc12	-5	·	39*
Cc1ccc([N+](=O)[O-])c2c1C(N1CC(C)OC(C)C1)C(C)(C)O2 (stereo not given)	3	0	0
O=C(CN1CCN(C(=O)c2ccccc2)CC1)NC(=O)NCCC1=CCCCC1	·	0	·
CC(=O)Nc1ccc(NC(=O)c2nc(S(=O)(=O)Cc3ccccc3)ncc2Cl)cc1	-7	0	-4
CCN(CC)C(=O)c1ccccc1NC(=O)c1cccc(S(=O)(=O)N(CC)CC)c1	3	3	0
O=C(Nc1ccc(N2CCOCC2)cc1)c1cn2ccccc2n1	68*	0	-2
COc1ccc(-n2c(C)c(C(C)=O)c(C(C)=O)c2C)cc1	3	0	0
O=C(CSc1ccc2ccccc2n1)N/N=C/c1ccccc1O	-6	6	0
SMILES	Platelet DG rel	NTR1 ag	HIF activator
COc1ccc(-c2csc(-c3cccnc3)n2)cc1C	-17	4	-45
Cn1cc(S(=O)(=O)N2CCCC2)cc1C(=O)NCc1ccccc1	1	4	0
CSc1nc(C)cc(C)c1C#N	7	-1	103*
N#Cc1ccccc1OCC(=O)NNC(=O)c1ccncc1	·	0	·
CCOC(=O)C1CCCN(C(=O)c2ccccc2Oc2ccccc2)C1 (stereo not given)	-9	2	0
CC(NC(=O)CN1C(=O)NC2(CCc3ccccc32)C1=O)c1ccccc1 (stereo not given)	·	-1	·
O=C(/C=C/c1ccoc1)c1ccccc1O	0	-1	0
CCS(=O)(=O)Nc1cc(C(=O)O)ccc1C	0	1	0
CSc1ccc(/C=N/NC(=O)c2cccc(O)c2)cc1	72*	0	3
N=c1c(-c2nc3ccccc3[nH]2)cc(C(=O)c2ccco2)nn1-c1ccccc1	-4	6	0
CC(C)(C)CC(C)(C)NCC(O)COc1ccc2c(c1)CCC2 (stereo not given)	5	1	0
O=C(CCCc1c[nH]c2ccccc12)NCCc1c[nH]c2ccccc12	-10	2	0
CCOc1ccc(C(=O)N/N=C/c2ccc(SC)cc2)cc1	-4	1	0
CC(C)C(=O)NC(Nc1cc(C(F)(F)F)ccc1Cl)C(Cl)(Cl)Cl (stereo not given)	-10	7	-1
CCOc1cc(/C=N/NC(N)=O)cc(Br)c1OCC(=O)Nc1ccccc1C	98*	4	-24
COc1cc(OC)c(NC(=O)c2cc(S(=O)(=O)N3CCOCC3)cn2C)cc1Cl	69*	-1	0
CC(C)CNC(=S)N(CCCO)Cc1cc2cc3c(cc2[nH]c1=O)OCO3	8	1	0
COC(=O)c1cn(NC(=O)c2ccc([N+](=O)[O-])c(C)c2)c(=O)c2ccccc12	9	1	0
CCOc1[nH]n(-c2ccc(Cl)cc2)c(=O)c1C=NCc1cccnc1	1	-2	0
O=C(Nc1nc(-c2ccccn2)cs1)c1cccc(-n2cnnn2)c1	0	0	20*
